{"source": "the OligoGym collection", "data": [{"target": "EPDR1", "assay": "pooled miR-30 sensor sort-seq; sequence = guide strand", "details": "shRNA", "values": [{"sequence": "TATCACACTGTAGTTTATGGTA", "sensor-assay potency score (higher = more potent)": -0.596}, {"sequence": "TAGAGGAATAATTACTTCCTAT", "sensor-assay potency score (higher = more potent)": -0.811}, {"sequence": "TACGAGGGAACTCTAGTCCTGG", "sensor-assay potency score (higher = more potent)": -0.607}, {"sequence": "TTAGGAGACAATAGTCTCCTGA", "sensor-assay potency score (higher = more potent)": -0.95}, {"sequence": "TCAATCTGAAACATCACTCCAT", "sensor-assay potency score (higher = more potent)": 1.13}, {"sequence": "TAGGATCTAGCTGACTTTCTGT", "sensor-assay potency score (higher = more potent)": 0.667}, {"sequence": "TAGTCTCATATCCATCTCCAGC", "sensor-assay potency score (higher = more potent)": -1.45}, {"sequence": "TCTAGCTGACTTTCTGTCCGAC", "sensor-assay potency score (higher = more potent)": -0.0561}, {"sequence": "TAGCATTCACATCTTGACTAGT", "sensor-assay potency score (higher = more potent)": 0.0481}]}, {"target": "EPGN", "assay": "pooled miR-30 sensor sort-seq; sequence = guide strand", "details": "shRNA", "values": [{"sequence": "TTTCTCTAGCTCATGGTGGAAT", "sensor-assay potency score (higher = more potent)": -1.09}, {"sequence": "TAATAGTAATCCAACACCAATC", "sensor-assay potency score (higher = more potent)": -1.34}, {"sequence": "TTTCATAAGAATCCACAGCATA", "sensor-assay potency score (higher = more potent)": -0.859}, {"sequence": "TTCTATGTTGTCAGCTTGCTGG", "sensor-assay potency score (higher = more potent)": -0.845}, {"sequence": "AACCACTTAATAGTAATCCAAC", "sensor-assay potency score (higher = more potent)": -1.22}, {"sequence": "TTGAATAAAAGATAGACTGATA", "sensor-assay potency score (higher = more potent)": -0.413}, {"sequence": "TAAGAATCCACAGCATATGAAG", "sensor-assay potency score (higher = more potent)": -1.16}, {"sequence": "TAACCAGTAAAACACCTGCAGA", "sensor-assay potency score (higher = more potent)": -1.05}, {"sequence": "TTGGAGGTGTTACAGTCACGGC", "sensor-assay potency score (higher = more potent)": -1.5}, {"sequence": "TATGTTGTCAGCTTGCTGGGCT", "sensor-assay potency score (higher = more potent)": 0.572}, {"sequence": "ATAACCAGTAAAACACCTGCAG", "sensor-assay potency score (higher = more potent)": -0.113}, {"sequence": "TGCAGTAACTGTTATGATCTTC", "sensor-assay potency score (higher = more potent)": -0.113}]}, {"target": "EPHA6", "assay": "pooled miR-30 sensor sort-seq; sequence = guide strand", "details": "shRNA", "values": [{"sequence": "TTGGCTTGAATTTAATTCCGTG", "sensor-assay potency score (higher = more potent)": 0.00331}, {"sequence": "TTCAGCTCGGAAATAACCCTTT", "sensor-assay potency score (higher = more potent)": -0.23}, {"sequence": "TTTCTTACAGATTACACTGTAT", "sensor-assay potency score (higher = more potent)": -0.425}, {"sequence": "TGTATCAAGCAACACAACTTGG", "sensor-assay potency score (higher = more potent)": -0.401}, {"sequence": "TATCAAGCAACACAACTTGGTT", "sensor-assay potency score (higher = more potent)": -0.642}, {"sequence": "TTACAGATTACACTGTATGTGA", "sensor-assay potency score (higher = more potent)": 0.175}, {"sequence": "TTTTCTGAGCTGCATCACGGGA", "sensor-assay potency score (higher = more potent)": -0.977}, {"sequence": "TACAGTTGTTGTATCAAGCAAC", "sensor-assay potency score (higher = more potent)": 0.0165}, {"sequence": "TTTCTGACTGTAGCCACTGTAT", "sensor-assay potency score (higher = more potent)": -1.06}, {"sequence": "TTCCATTACATTACATACCTGG", "sensor-assay potency score (higher = more potent)": 0.0947}, {"sequence": "ATTTCTTGTAGAAAACACGGAC", "sensor-assay potency score (higher = more potent)": -0.586}]}, {"target": "EPHA8", "assay": "pooled miR-30 sensor sort-seq; sequence = guide strand", "details": "shRNA", "values": [{"sequence": "TCCATTCTGATAGTGCATCTTC", "sensor-assay potency score (higher = more potent)": -0.518}, {"sequence": "TTCTCGTAGTACTTGATCTCAT", "sensor-assay potency score (higher = more potent)": -0.461}, {"sequence": "TCCAGAGTCACTGATGTCCCAT", "sensor-assay potency score (higher = more potent)": -0.773}, {"sequence": "TAGTACTTGATCTCATACTCCA", "sensor-assay potency score (higher = more potent)": -0.186}, {"sequence": "TTTGAGGAACTGGCTTTCTTGT", "sensor-assay potency score (higher = more potent)": -1.09}, {"sequence": "TAGCTGAGGTCACAGTGGCAGG", "sensor-assay potency score (higher = more potent)": -1.64}, {"sequence": "TCTGTCTCTCCGTGTAGCCGGC", "sensor-assay potency score (higher = more potent)": -0.777}, {"sequence": "ATTTTCTCGATGTGGATCCTAG", "sensor-assay potency score (higher = more potent)": -0.272}]}]}
